# Reference: PubChem BioAssay (NCATS)
# Results filed as inconclusive are left out. Unmarked numbers belong to inactive results. Calls of active or inactive are those of the source. Calls follow the shape of the dose curve; as a rule, active = well fitted curve in the direction sought with a large enough effect; inconclusive = small, poorly fitted or top-dose-only effect, or another doubt; inactive = no such curve, though single readings can be large; an effect the other way counts as inactive or inconclusive.
# Tests used:
# [1] = Quantitative High-Throughput drug screen in 47 multiple myeloma cell lines against the NCATS MIPE library collection: KMS21BM_JCRB cell viability assay (AID 1918974); details: ATP luminescence, 48 h; viability: at 45.8 µM unless noted
# In short: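 Viability readout: CellTiter-Glo luminescence following 5 min room-temperature incubation with reagent. Prior exposure: 48 h, 37C, humidified 5% CO2, 500 cells per well.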
# [2] = Quantitative High-Throughput drug screen in 47 multiple myeloma cell lines against the NCATS MIPE library collection: KMS26_JCRB cell viability assay (AID 1918975); also: nearly all actives have a fitted effect of over 45% in size
# In short: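 Inhibition of cell viability is measured here. Each line was plated at 500 cells per well, treated with MIPE 4.0 drugs, kept 48 hours at 37C, then assayed for ATP content by CellTiter-Glo luminescence.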
# [3] = Quantitative High-Throughput drug screen in 47 multiple myeloma cell lines against the NCATS MIPE library collection: MMM1_PLB cell viability assay (AID 1918976); also: nearly all actives have a fitted effect of over 35% in size
# In short: (§1)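 qHTS format: cells plated (500/well), pin-dosed with MIPE 4.0 compounds, kept 48 h at 37 °C. Readout was CellTiter-Glo luminescence, median RLU.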
# [4] = Quantitative High-Throughput drug screen in 47 multiple myeloma cell lines against the NCATS MIPE library collection: MOLP8_DSMZ cell viability assay (AID 1918977); also: nearly all actives have a fitted effect of over 45% in size
# In short: as §1
# [5] = Quantitative High-Throughput drug screen in 47 multiple myeloma cell lines against the NCATS MIPE library collection: NCIH929_DSMZ cell viability assay (AID 1918978); also: nearly all actives have a fitted effect of over 35% in size
# In short: as §1
# [6] = Quantitative High-Throughput drug screen in 47 multiple myeloma cell lines against the NCATS MIPE library collection: OCIMY1_PLB cell viability assay (AID 1918979); also: nearly all actives have a fitted effect of over 35% in size;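 as to viability: series mostly up to about 46 µM; 100% = DMSO-only wells and 0% = cell-free media-only wells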
# In short: as §1
# [7] = Quantitative High-Throughput drug screen in 47 multiple myeloma cell lines against the NCATS MIPE library collection: MM1S_ATCC cell viability assay (AID 1918980); also: nearly all actives have a fitted effect of over 45% in size
# In short: as §1
# [8] = Quantitative High-Throughput drug screen in 47 multiple myeloma cell lines against the NCATS MIPE library collection: MM1R_ATCC cell viability assay (AID 1918981); also: nearly all actives have a fitted effect of over 35% in size
# In short: as §1
# [9] = Quantitative High-Throughput drug screen in 47 multiple myeloma cell lines against the NCATS MIPE library collection: LP1_DSMZ cell viability assay (AID 1918982); also: nearly all actives have a fitted effect of over 35% in size
# In short: as §1
# [10] = Quantitative High-Throughput drug screen in 47 multiple myeloma cell lines against the NCATS MIPE library collection: KMS28PE_JCRB cell viability assay (AID 1918983); also: nearly all actives have a fitted effect of over 35% in size
# In short: as §1
# [11] = Quantitative High-Throughput drug screen in 47 multiple myeloma cell lines against the NCATS MIPE library collection: L363_DSMZ cell viability assay (AID 1918984); also: nearly all actives have a fitted effect of over 40% in size
# In short: as §1
# [12] = Quantitative High-Throughput drug screen in 47 multiple myeloma cell lines against the NCATS MIPE library collection: KMS34_JCRB cell viability assay (AID 1918985); also: nearly all actives have a fitted effect of over 40% in size
# In short: as §1
# [13] = Quantitative High-Throughput drug screen in 47 multiple myeloma cell lines against the NCATS MIPE library collection: OCIMY7_PLB cell viability assay (AID 1918987); also: nearly all actives have a fitted effect of over 65% in size
# In short: as §1
# [14] = Quantitative High-Throughput drug screen in 47 multiple myeloma cell lines against the NCATS MIPE library collection: OCIMY5_PLB cell viability assay (AID 1918988); also: nearly all actives have a fitted effect of over 65% in size
# In short: as §1
# [15] = Quantitative High-Throughput drug screen in 47 multiple myeloma cell lines against the NCATS MIPE library collection: OPM1_PLB cell viability assay (AID 1918989); also: nearly all actives have a fitted effect of over 40% in size
# In short: as §1
# [16] = Quantitative High-Throughput drug screen in 47 multiple myeloma cell lines against the NCATS MIPE library collection: SKMM1_PLB cell viability assay (AID 1919863); details: SKMM1 myeloma viability, CellTiter-Glo ATP, 48 h; viability: stronger effect = lower value; also: nearly all actives have a fitted effect of over 35% in size; as to viability: series mostly up to about 46 µM
# In short: as §1
# [17] = Quantitative High-Throughput drug screen in 47 multiple myeloma cell lines against the NCATS MIPE library collection: U266_ATCC cell viability assay (AID 1919864); also: nearly all actives have a fitted effect of over 35% in size
# In short: as §1
# [18] = Quantitative High-Throughput drug screen in 47 multiple myeloma cell lines against the NCATS MIPE library collection: XG6_PLB cell viability assay (AID 1919865); also: nearly all actives have a fitted effect of over 40% in size
# In short: as §1
# [19] = Quantitative High-Throughput drug screen in 47 multiple myeloma cell lines against the NCATS MIPE library collection: XG1_PLB cell viability assay (AID 1919866); also: nearly all actives have a fitted effect of over 35% in size
# In short: as §1
# [20] = Quantitative High-Throughput drug screen in 47 multiple myeloma cell lines against the NCATS MIPE library collection: VP6_DJ cell viability assay (AID 1919867); also: nearly all actives have a fitted effect of over 40% in size
# In short: as §1
# Potency is read from the fitted curve at half-maximal effect.
structure (smiles),measurement,setting,value
CC1(C)OC2=C(C(=O)c3ccccc3C2=O)[C@H](NCc2ccccc2)[C@H]1O,Potency,[1],1050 nM (active)
same,Potency,[2],5260 nM (active)
same,Potency,[3],2090 nM (active)
same,Potency,[4],2960 nM (active)
same,Potency,[5],2350 nM (active)
same,Potency,[6],4180 nM (active)
same,Potency,[7],2090 nM (active)
same,Potency,[8],4180 nM (active)
same,Potency,[9],4690 nM (active)
same,Potency,[10],6620 nM (active)
same,Potency,[11],2090 nM (active)
same,Potency,[12],4180 nM (active)
same,Potency,[13],1320 nM (active)
same,Potency,[14],3320 nM (active)
same,Potency,[15],2350 nM (active)
same,Potency,[16],7430 nM (active)
same,Potency,[17],2640 nM (active)
same,Potency,[18],935 nM (active)
same,Potency,[19],1480 nM (active)
same,Potency,[20],3320 nM (active)
CC(C)(C)c1cc(NC(=O)Nc2ccc(-c3cn4c(n3)sc3cc(OCCN5CCOCC5)ccc34)cc2)no1,Potency,[1],inactive
same,Potency,[2],18700 nM (active)
same,Potency,[5],inactive
same,Potency,[7],inactive
same,Potency,[11],inactive
same,Potency,[13],inactive
same,Potency,[18],418 nM (active)
O=C(C=Cc1cccc(S(=O)(=O)Nc2ccccc2)c1)NO,Potency,[1],540 nM (active)
same,Potency,[2],8550 nM (active)
same,Potency,[3],10800 nM (active)
same,Potency,[5],3030 nM (active)
same,Potency,[6],6790 nM (active)
same,Potency,[7],1910 nM (active)
same,Potency,[8],1210 nM (active)
same,Potency,[9],2700 nM (active)
same,Potency,[10],3820 nM (active)
same,Potency,[11],855 nM (active)
same,Potency,[12],1360 nM (active)
same,Potency,[13],2150 nM (active)
same,Potency,[14],1210 nM (active)
same,Potency,[15],1910 nM (active)
same,Potency,[16],4290 nM (active)
same,Potency,[17],2700 nM (active)
same,Potency,[18],4810 nM (active)
same,Potency,[20],855 nM (active)
O=C(NCCCNc1nc(Nc2cccc(NC(=O)N3CCCC3)c2)ncc1I)c1cccs1,Potency,[1],inactive
same,Potency,[3],23500 nM (active)
same,Potency,[4],5260 nM (active)
same,Potency,[6],18700 nM (active)
same,Potency,[7],18700 nM (active)
same,Potency,[8],20900 nM (active)
same,Potency,[9],18700 nM (active)
same,Potency,[10],18700 nM (active)
same,Potency,[12],1050 nM (active)
same,Potency,[13],1870 nM (active)
same,Potency,[14],13200 nM (active)
same,Potency,[15],3720 nM (active)
same,Potency,[16],20900 nM (active)
same,Potency,[17],18700 nM (active)
same,Potency,[18],1320 nM (active)
same,Potency,[19],1050 nM (active)
same,Potency,[20],2090 nM (active)
CCC1=C[C@@H]2CN(C1)Cc1c([nH]c3ccccc13)[C@@](C(=O)OC)(c1cc3c(cc1OC)N(C)[C@@H]1[C@@](O)(C(=O)OC)[C@H](OC(C)=O)[C@]4(CC)C=CCN5CC[C@]31[C@@H]54)C2,Potency,[1],33.2 nM (active)
same,Potency,[2],2960 nM (active)
same,Potency,[3],1870 nM (active)
same,Potency,[5],2090 nM (active)
same,Potency,[6],2090 nM (active)
same,Potency,[7],372 nM (active)
same,Potency,[8],187 nM (active)
same,Potency,[9],33.2 nM (active)
same,Potency,[10],20.9 nM (active)
same,Potency,[13],166 nM (active)
same,Potency,[15],26.4 nM (active)
same,Potency,[16],23.5 nM (active)
C[C@]1(CO)CN(c2cc(C(=O)Nc3ccc4c(c3)-c3c(c(C(N)=O)nn3-c3ccc(F)cc3)CC4)c(Cl)cn2)C[C@@]1(C)CO,Potency,[1],5260 nM (active)
same,Potency,[3],14800 nM (active)
same,Potency,[5],9350 nM (active)
same,Potency,[6],inactive
same,Potency,[7],14800 nM (active)
same,Potency,[8],8330 nM (active)
same,Potency,[13],1870 nM (active)
same,Potency,[15],3720 nM (active)
same,Potency,[17],18700 nM (active)
same,Potency,[18],4180 nM (active)
same,Potency,[19],14800 nM (active)
same,Potency,[20],16600 nM (active)
O=C(O)[C@H](Cc1c[nH]c2ccccc12)N1C(=O)c2ccccc2C1=O,Potency,[1],inactive
same,Potency,[2],inactive
same,Potency,[4],inactive
same,Potency,[5],54000 nM (active)
same,Potency,[6],inactive
same,Potency,[7],42900 nM (active)
same,Potency,[9],inactive
same,Potency,[10],inactive
same,Potency,[12],inactive
same,Potency,[13],30300 nM (active)
same,Potency,[14],inactive
same,Potency,[15],inactive
same,viability,[16],111%
same,Potency,[20],48100 nM (active)
Cc1ccc(NC(=O)C2(c3ccc4c(c3)OC(F)(F)O4)CC2)nc1-c1cccc(C(=O)O)c1,Potency,[1],46.9 nM (active)
same,Potency,[2],59 nM (active)
same,Potency,[3],52.6 nM (active)
same,Potency,[6],187 nM (active)
same,Potency,[7],52.6 nM (active)
same,Potency,[8],59 nM (active)
same,Potency,[9],66.2 nM (active)
same,Potency,[10],41.8 nM (active)
same,Potency,[11],29.6 nM (active)
same,Potency,[12],93.5 nM (active)
same,Potency,[13],132 nM (active)
same,Potency,[14],46.9 nM (active)
same,Potency,[15],148 nM (active)
same,Potency,[16],74.3 nM (active)
same,Potency,[17],29.6 nM (active)
same,Potency,[18],66.2 nM (active)
same,Potency,[19],46.9 nM (active)
same,Potency,[20],46.9 nM (active)
Cc1ccc(C(=O)Nc2cccc(C(F)(F)F)c2)cc1-c1ccc2nc(NCCN3CCOCC3)ncc2c1,Potency,[1],1660 nM (active)
same,Potency,[3],14800 nM (active)
same,Potency,[4],3320 nM (active)
same,Potency,[5],5260 nM (active)
same,Potency,[6],18700 nM (active)
same,Potency,[7],16600 nM (active)
same,Potency,[8],14800 nM (active)
same,Potency,[9],18700 nM (active)
same,Potency,[10],14800 nM (active)
same,Potency,[11],1050 nM (active)
same,Potency,[12],9350 nM (active)
same,Potency,[13],935 nM (active)
same,Potency,[14],14800 nM (active)
same,Potency,[15],7430 nM (active)
same,Potency,[16],16600 nM (active)
same,Potency,[17],14800 nM (active)
same,Potency,[18],3320 nM (active)
same,Potency,[19],4690 nM (active)
same,Potency,[20],11800 nM (active)
COc1ccc(F)c(F)c1C(=O)c1cnc(NC2CCN(S(C)(=O)=O)CC2)nc1N,Potency,[1],296 nM (active)
same,Potency,[2],2640 nM (active)
same,Potency,[3],2640 nM (active)
same,Potency,[5],1870 nM (active)
same,Potency,[6],3720 nM (active)
same,Potency,[7],1660 nM (active)
same,Potency,[8],2090 nM (active)
same,Potency,[9],2960 nM (active)
same,Potency,[10],2350 nM (active)
same,Potency,[11],1320 nM (active)
same,Potency,[12],1320 nM (active)
same,Potency,[13],1660 nM (active)
same,Potency,[14],1320 nM (active)
same,Potency,[15],1870 nM (active)
same,Potency,[16],2960 nM (active)
same,Potency,[18],1050 nM (active)
same,Potency,[20],935 nM (active)
